Laboratory results published in PubChem BioAssay.
Active and inactive are the calls of the source.

Tests used:
[1] = optical density shifts of acrAB sulA E. coli – strain DRC41, OD650, 48 h, E. coli filamentation inducer project, primary screen (AID 1152); details: higher = more signal, called active from +8 up or from −8 down;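 note: E. coli MC1000 strain DRC41 lacking acrAB efflux pump and sulA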
[2] = probe aLefty1 binding on compound microarray – biochemical, small-molecule microarray, 635/667 nm fluorescence, primary screen (AID 1153); details: higher = more signal;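 note: score merges spot fluorescence with signal-to-noise ratio from the scanned slide images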
[3] = plasmodial surface anion channel blockers, osmotic lysis – cell-based, P. falciparum Indochina, OD700, 1 h, primary screen (AID 1154); details: P. falciparum Indochina infected RBC osmotic lysis, higher = more signal, called active from +8 up or from −8 down
[4] = plasmodial surface anion channel blockers, osmotic lysis – cell-based, P. falciparum Indochina, OD700, 2 h, primary screen (AID 1155);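 note: lysis reports solute entry through the parasite surface anion channel PSAC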; details: P. falciparum Indochina infected erythrocytes, higher = more signal, called active from +8 up or from −8 down
[5] = changes in parasitized red cell lysis, either direction – P. falciparum Indochina, OD700, 3 h, PSAC antagonist project, primary screen (AID 1156); details: P. falciparum-infected erythrocytes, osmotic lysis, higher = more signal, called active from +8 up or from −8 down
[6] = plasmodial surface anion channel blockers, osmotic lysis – cell-based, P. falciparum Indochina, OD700, 18 h, primary screen (AID 1157); details: P. falciparum Indochina infected erythrocytes, osmotic lysis OD700, 18 h; higher = more signal, called active from +8 up or from −8 down
[7] = S6 kinase pathway phospho-S6 level changes – cell-based, A549, cytoblot, luminescence, serum-stimulated, primary screen (AID 1158); details: 5 h, higher = more signal;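 note: serum-stimulated A549 lung adenocarcinoma cells; signal is phosphorylated S6 detected by cytoblot immunostaining with HRP secondary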
[8] = target: NADPH oxidase 2 (Homo sapiens) (UniProt P04839); test: compounds shifting NOX2 Amplex Red fluorescence – cell-based, HEK293-NOX2, PMA-stimulated, NOX inhibitor project, primary screen (AID 1159); details: 45 min, higher = more signal, called active from +8 up or from −8 down; note: test concentration not given here
NADPH oxidase 2 (Homo sapiens), sequence (P04839 whole entry, looked up): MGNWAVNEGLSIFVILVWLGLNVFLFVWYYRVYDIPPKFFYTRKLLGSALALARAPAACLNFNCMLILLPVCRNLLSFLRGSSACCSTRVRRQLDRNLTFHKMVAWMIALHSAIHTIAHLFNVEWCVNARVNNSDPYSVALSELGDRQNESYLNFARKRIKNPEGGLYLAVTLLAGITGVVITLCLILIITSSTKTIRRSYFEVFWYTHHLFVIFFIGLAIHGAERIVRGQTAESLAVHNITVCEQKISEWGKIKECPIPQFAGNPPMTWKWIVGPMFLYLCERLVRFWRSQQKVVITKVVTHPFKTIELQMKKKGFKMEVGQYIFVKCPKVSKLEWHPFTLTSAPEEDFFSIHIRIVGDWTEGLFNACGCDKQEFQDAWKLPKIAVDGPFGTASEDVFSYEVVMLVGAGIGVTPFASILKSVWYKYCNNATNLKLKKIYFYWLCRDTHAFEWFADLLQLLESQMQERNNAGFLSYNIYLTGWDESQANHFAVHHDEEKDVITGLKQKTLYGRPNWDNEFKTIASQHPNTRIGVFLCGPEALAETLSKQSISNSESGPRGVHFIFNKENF

[9] = target: NADPH oxidase 4 (Homo sapiens) (UniProt Q9NPH5); test: compounds shifting NOX4 Amplex Red fluorescence – cell-based, HEK293-NOX4, tetracycline-induced, NOX inhibitor project, primary screen (AID 1160); details: HEK293-NOX4, Amplex Red H2O2 fluorescence, 45 min; higher = more signal, called active from +8 up or from −8 down
NADPH oxidase 4 (Homo sapiens), sequence (Q9NPH5 whole entry, looked up): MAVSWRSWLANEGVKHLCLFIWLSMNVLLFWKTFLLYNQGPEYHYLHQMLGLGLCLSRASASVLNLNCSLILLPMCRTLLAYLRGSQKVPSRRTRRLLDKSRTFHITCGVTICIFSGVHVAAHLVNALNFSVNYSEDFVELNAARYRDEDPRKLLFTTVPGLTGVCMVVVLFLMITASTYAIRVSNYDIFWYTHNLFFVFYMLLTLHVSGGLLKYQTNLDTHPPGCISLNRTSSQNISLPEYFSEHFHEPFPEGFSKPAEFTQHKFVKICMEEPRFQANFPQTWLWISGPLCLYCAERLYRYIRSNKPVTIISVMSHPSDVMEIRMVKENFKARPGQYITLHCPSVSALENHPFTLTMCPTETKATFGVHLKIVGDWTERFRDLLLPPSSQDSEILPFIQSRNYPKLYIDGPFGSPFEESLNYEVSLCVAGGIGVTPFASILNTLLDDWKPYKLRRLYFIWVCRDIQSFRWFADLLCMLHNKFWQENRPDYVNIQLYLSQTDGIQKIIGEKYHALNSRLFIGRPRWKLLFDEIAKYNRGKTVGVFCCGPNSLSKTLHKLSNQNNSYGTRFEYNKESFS

[10] = target: NADPH oxidase 5 (Homo sapiens) (UniProt Q96PH1); test: compounds shifting NOX5 Amplex Red fluorescence – cell-based, HEK293-NOX5, NOX inhibitor project, primary screen (AID 1161); details: HEK293-NOX5, ionomycin, 45 min, higher = more signal
NADPH oxidase 5 (Homo sapiens), sequence (Q96PH1 whole entry, looked up): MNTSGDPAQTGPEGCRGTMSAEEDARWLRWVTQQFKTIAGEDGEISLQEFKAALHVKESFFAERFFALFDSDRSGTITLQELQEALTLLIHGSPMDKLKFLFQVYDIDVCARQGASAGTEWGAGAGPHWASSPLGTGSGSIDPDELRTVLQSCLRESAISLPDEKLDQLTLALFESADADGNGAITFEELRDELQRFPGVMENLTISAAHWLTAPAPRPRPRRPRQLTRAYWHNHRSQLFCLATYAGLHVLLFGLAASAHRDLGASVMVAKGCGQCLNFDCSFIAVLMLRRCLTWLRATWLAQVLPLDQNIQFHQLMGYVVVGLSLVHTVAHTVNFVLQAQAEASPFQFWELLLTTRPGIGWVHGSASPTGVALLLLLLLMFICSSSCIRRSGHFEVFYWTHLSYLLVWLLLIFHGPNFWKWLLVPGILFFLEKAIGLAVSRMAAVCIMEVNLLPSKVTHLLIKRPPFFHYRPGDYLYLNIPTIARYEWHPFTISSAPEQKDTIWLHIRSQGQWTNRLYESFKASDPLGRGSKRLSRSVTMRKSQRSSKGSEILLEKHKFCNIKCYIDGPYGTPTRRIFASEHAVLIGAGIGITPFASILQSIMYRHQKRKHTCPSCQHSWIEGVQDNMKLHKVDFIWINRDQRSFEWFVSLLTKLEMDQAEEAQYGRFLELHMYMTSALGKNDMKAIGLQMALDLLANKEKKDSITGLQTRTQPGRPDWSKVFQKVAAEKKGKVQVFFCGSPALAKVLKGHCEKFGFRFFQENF

[11] = compound effects on lung adenocarcinoma cell viability – A549, calcein-AM fluorescence, 48 h, basal, profiling panel (AID 1162); details: higher = more signal; note: test concentration not given here
[12] = compound effects on differentiated 3T3-L1 adipocyte viability – cell-based, 3T3-L1 adipocytes, calcein-AM fluorescence, 48 h, basal, profiling panel (AID 1163); details: 3T3-L1 adipocytes viability, higher = more signal; note: test concentration not given here
[13] = compound effects on hepatocellular carcinoma cell viability – HepG2, calcein-AM fluorescence, 48 h, basal, profiling panel (AID 1164); details: higher = more signal; note: test concentration not given here
[14] = compound effects on multiple myeloma cell viability – MM1S, calcein-AM fluorescence, 48 h, basal, profiling panel (AID 1165); details: higher = more signal;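 note: viability of MM1S multiple myeloma cells under basal unstimulated conditions; test concentration not given here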
[15] = calcein-AM signal in unstimulated myeloma cells – cell-based, calcein-AM fluorescence, 48 h, PK04 Diversity Set, profiling panel (AID 1166); details: RPMI8226 myeloma viability, higher = more signal;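 note: cells grown under basal conditions without added stimulus; test concentration not given here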
[16] = JC-1 mitochondrial signal, unstimulated HepG2 cells – cell-based, JC-1 fluorescence, 24 h, 100 nL compound, profiling panel (AID 1167); details: HepG2 mitochondrial potential, higher = more signal; note: test concentration not given here
[17] = JC-1 mitochondrial signal, unstimulated adipocytes – cell-based, JC-1 fluorescence, 3T3-L1 adipocytes, 24 h, 100 nL compound, profiling panel (AID 1168); details: JC-1 mitochondrial fluorescence, higher = more signal, called active from +8 up or from −8 down; note: test concentration not given here
[18] = JC-1 mitochondrial signal, unstimulated myeloma cells – cell-based, JC-1 fluorescence, RPMI8226, 24 h, 100 nL compound, profiling panel (AID 1169); details: JC-1 mitochondrial potential fluorescence, higher = more signal; note: test concentration not given here
[19] = JC-1 mitochondrial signal, unstimulated MM1S myeloma – cell-based, JC-1 fluorescence, 24 h, 100 nL compound, profiling panel (AID 1170); details: MM1S mitochondrial potential, higher = more signal; note: test concentration not given here
[20] = resazurin metabolic signal in A549 cells – cell-based, resazurin fluorescence, 24 h, PK04 Diversity Set, profiling panel (AID 1171); details: A549 viability, higher = more signal, called active from +8 up or from −8 down; note: test concentration not given here

SMILES	z-score [1]	composite z-score [2]	z-score [3]	z-score [4]	z-score [5]	z-score [6]	z-score [7]	z-score [8]	z-score [9]	z-score [10]	z-score [11]	z-score [12]	z-score [13]	z-score [14]	z-score [15]	z-score [16]	z-score [17]	z-score [18]	z-score [19]	z-score [20]
CC=CC(O)C1C=CC2C(=O)N(C)C(=O)C2N1NC(=O)OC(C)(C)C (stereo not given)	-1.06 (inactive)	0.277	-0.597 (inactive)	0.43 (inactive)	-0.0501 (inactive)	0.556 (inactive)	-1.42	-0.798 (inactive)	-1.37 (inactive)	-1.22	-0.73	-0.604	-0.39	-0.354	-0.303	-1.55	-0.238 (inactive)	0.397	0.163	-0.383 (inactive)
C=CCC(OC(C)=O)[C@@H]1[C@@H](N(Cc2ccc(-c3cccc(C(F)(F)F)c3)o2)C(=O)c2cccc3ccccc23)c2cc(OCCCO)ccc2N1C(=O)c1ccc2ccccc2c1 (stereo not given in full)	-0.0766 (inactive)	0.179	0.785 (inactive)	0.434 (inactive)	2.22 (inactive)	0.286 (inactive)	0.813	-2.13 (inactive)	-1.74 (inactive)	-1.76	0.281	2.03	0.723	-0.21	-1.99	2.7	-0.689 (inactive)	-0.556	-0.102	-0.453 (inactive)
C/C=C/CN(C(=O)C#Cc1ccccc1)[C@H](CO[Si](C)(C)C(C)(C)C)c1ccccc1	2.64 (inactive)	-0.324	0.567 (inactive)	-0.912 (inactive)	-0.509 (inactive)	-1.83 (inactive)	1.52	0.405 (inactive)	0.123 (inactive)	-0.373	-0.21	1.45	-0.488	-2.38	-3.4	2.31	1.37 (inactive)	-0.522	-0.0851	0.365 (inactive)
COC(=O)[C@@]1(Cc2ccc(F)cc2)[C@H]2c3cc(C(=O)N(C)C)n(CCn4cc([N+](=O)[O-])nc4C)c3C[C@H]2CN1C(=O)c1ccccc1	-2.34 (inactive)	0.0861	0.496 (inactive)	0.288 (inactive)	0.0718 (inactive)	0.544 (inactive)	0.0938	0.762 (inactive)	-0.00316 (inactive)	-0.683	-0.771	-0.417	0.346	-0.737	0.211	0.443	-0.596 (inactive)	0.0282	-0.54	-0.792 (inactive)
C=CCC(OC(C)=O)[C@@H]1[C@@H](N(Cc2ccc(-c3ccccc3)cc2)C(=O)c2cccc3ccccc23)c2cc(OCCCO)ccc2N1C(=O)c1ccc2ccccc2c1 (stereo not given in full)	-0.887 (inactive)	-0.0447	0.441 (inactive)	-0.35 (inactive)	-0.0836 (inactive)	-0.0577 (inactive)	-0.146	-0.634 (inactive)	-0.572 (inactive)	-4.29	0.197	-0.114	0.833	-0.679	-0.202	1.91	-1.3 (inactive)	-0.53	0.0357	-0.725 (inactive)
CCOC(=O)C[C@H]1[C@H](OC(=O)c2ccc(C(=O)c3ccccc3)cc2)[C@@H](NC(=O)c2ccc3ccccc3c2)c2cc(OCCCO)ccc2N1C(=O)c1ccc2ccccc2n1	1.86 (inactive)	0.23	6.29 (inactive)	1.32 (inactive)	-0.0906 (inactive)	0.728 (inactive)	0.154	0.412 (inactive)	0.0963 (inactive)	1.66	1.54	0.0263	0.664	0.393	-0.693	2.63	0.978 (inactive)	-0.0974	1.75	0.298 (inactive)
CCCCN1CC=CC23O[C@@H]4/C=C\CCC(C)OC(=O)C4[C@H]2C(=O)N(C(C)CO)[C@@H]3C1=O (stereo not given in full)	0.0581 (inactive)	-0.331	1.82 (inactive)	-0.0918 (inactive)	1.19 (inactive)	0.16 (inactive)	-0.0969	0.809 (inactive)	-0.42 (inactive)	1.27	-0.425	-0.708	0.201	0.646	-0.474	-0.318	-0.382 (inactive)	-0.726	-1.13	-0.016 (inactive)
COC(=O)[C@@]1(Cc2ccc(OC)cc2)[C@H]2c3cc(C(=O)N(C)C)n(Cc4ccsc4Br)c3C[C@H]2CN1C(=O)c1ccccc1	-0.218 (inactive)	0.456	4.25 (inactive)	1.16 (inactive)	0.57 (inactive)	0.814 (inactive)	-0.87	0.555 (inactive)	0.536 (inactive)	0.316	-0.299	0.157	0.205	-0.859	-0.51	2.25	0.171 (inactive)	-0.484	-0.468	0.141 (inactive)
C=CCC(OC(C)=O)[C@@H]1[C@@H](N(Cc2ccc(-c3cccc(C(F)(F)F)c3)o2)C(=O)Cc2ccc(OC)cc2)c2cc(OCCCO)ccc2N1C(=O)c1ccc2ccccc2n1 (stereo not given in full)	-0.797 (inactive)	-0.0046	0.83 (inactive)	0.74 (inactive)	0.959 (inactive)	0.289 (inactive)	0.342	-0.236 (inactive)	-1.23 (inactive)	-1.45	-0.0093	0.341	0.279	-1.2	-2.3	2.12	0.253 (inactive)	-0.616	1.42	-1.25 (inactive)
CCOC(=O)C1=CC[C@@H](c2ccc(F)cc2)N(S(=O)(=O)c2ccc(C)cc2)[C@H]1c1ccc([N+](=O)[O-])cc1	0.251 (inactive)	-0.0946	1.83 (inactive)	1.12 (inactive)	-0.186 (inactive)	1.22 (inactive)	-0.399	1.36 (inactive)	0.856 (inactive)	1.4	-0.606	-0.415	-0.661	-0.724	0.192	1.65	-0.754 (inactive)	0.235	-0.862	1.8 (inactive)
COC(=O)[C@@]1(CCC(=O)OC(C)(C)C)N=C(c2ccc(OCCCO)cc2)O[C@H]1c1ccccc1CN=[N+]=[N-]	-0.0301 (inactive)	0.437	21.3 (active)	6.25 (inactive)	0.765 (inactive)	1.4 (inactive)	-0.184	-1.47 (inactive)	-0.475 (inactive)	-0.802	-1.06	-1.3	-2.51	-3.2	-3.95	-1.7	-0.472 (inactive)	-1.12	-1.73	-0.227 (inactive)
CCOC(=O)C[C@H]1[C@H](OC(=O)c2ccc(-c3ccccc3)cc2)[C@@H](NC(=O)c2ccc3ccccc3c2)c2cc(OCCCO)ccc2N1C(=O)c1ccccc1	-0.966 (inactive)	0.0691	0.398 (inactive)	0.134 (inactive)	-0.337 (inactive)	0.407 (inactive)	0.263	-2.38 (inactive)	-1.62 (inactive)	-0.532	-0.9	0.237	-0.307	-0.438	-0.322	0.762	-0.0421 (inactive)	0.483	-0.108	0.231 (inactive)
CN1C=C(C(=O)OCCS(C)(=O)=O)C(C(=O)OCCS(C)(=O)=O)=CC(CCCO)=CC1c1ccc(CN2CCCC2)cc1 (stereo not given)	0.0837 (inactive)	0.546	1.39 (inactive)	-0.162 (inactive)	-0.203 (inactive)	0.0374 (inactive)	-0.0029	0.526 (inactive)	0.0702 (inactive)	-1.65	1.46	-2.48	1.81	0.101	-0.268	1.82	-0.469 (inactive)	1.33	-0.394	0.0251 (inactive)
CC(C)CNC(=O)[C@@H]1c2ccccc2C(=O)N(Cc2ccccc2)[C@H]1c1ccc(CO)cc1	-0.603 (inactive)	-0.106	1.49 (inactive)	0.294 (inactive)	2.44 (inactive)	0.769 (inactive)	-0.316	-0.638 (inactive)	-1.24 (inactive)	-3.17	-0.412	0.175	-0.345	0.0234	0.65	0.508	-0.526 (inactive)	0.146	-0.139	0.678 (inactive)
COC(=O)Cn1c(C(=O)N(C)C)cc2c1C[C@H]1CN(C(=O)c3ccccc3)[C@@](Cc3ccc(OC)cc3)(C(=O)OC)[C@@H]21	-1.35 (inactive)	0.546	2.81 (inactive)	0.765 (inactive)	1.04 (inactive)	0.765 (inactive)	-0.62	0.494 (inactive)	-0.539 (inactive)	0.813	-0.199	-0.714	0.496	0.611	-0.734	3.44	-0.881 (inactive)	-0.329	-1.36	-0.31 (inactive)
O=C1O[C@H](c2ccccc2)[C@H](c2ccccc2)N2[C@H]1[C@@H](C(=O)N1CCN(c3ncccn3)CC1)[C@]1(C(=O)Nc3ccccc31)[C@H]2c1ccc(O)cc1	0.649 (inactive)	0.0262	1.24 (inactive)	1.01 (inactive)	-0.236 (inactive)	1.01 (inactive)	0.0782	0.898 (inactive)	-1.54 (inactive)	1.65	0.947	1.36	0.406	-1.28	-4	-1.26	1.04 (inactive)	-1.06	0.183	0.371 (inactive)
Cc1ccccc1C(O)C1C=CC2C(=O)N(c3ccccc3)C(=O)C2N1Nc1ccccc1F (stereo not given)	-1.37 (inactive)	0.649	10.8 (active)	2.28 (inactive)	0.39 (inactive)	1.1 (inactive)	-1.16	-2.02 (inactive)	-5.43 (inactive)	-3.71	0.569	-0.522	-0.157	-0.584	-0.666	-2.82	-1.49 (inactive)	-0.0566	0.368	-0.425 (inactive)
C=CCC(OC(C)=O)[C@@H]1[C@@H](N(Cc2ccc(-c3ccccc3)cc2)C(=O)c2ccc(-c3ccccc3)cc2)c2cc(OCCCO)ccc2N1C(=O)c1ccc2ccccc2n1 (stereo not given in full)	0.803 (inactive)	0.026	0.135 (inactive)	0.078 (inactive)	-0.452 (inactive)	-0.033 (inactive)	0.364	1.18 (inactive)	1.33 (inactive)	1.17	0.393	0.167	0.486	-0.265	-0.189	2.22	-0.124 (inactive)	-0.742	-0.133	1.67 (inactive)
